In the library only some 6.2% were active in any assay of this set; here they are far more common.
S2 tox: viability counter-screen for ATXN expression inhibitors; AID 651635; Potency, µM (series often up to 56.7 µM), most hits filed as cytotoxic; 400,000 compounds, 0.49% hits; S2 cells (HEK-293 line with an ATXN2-luciferase reporter) viability, CellTiter-Fluor protease fluorescence, 24 h; also: nearly all actives have a fitted effect of over 40% in size
KB-3-1 tox: kills parental KB-3-1 adenocarcinoma cells. 400,000 compounds, 1.4% hits. Potency, µM (top dose mostly 46.1 µM), hits mostly cytotoxic. AID 1347075. KB-3-1 viability, CellTiter-Glo ATP luminescence, 72 h; also: % is scaled to controls: 0 for no effect and ±100 for the full control effect; nearly all actives have a fitted effect of over 60% in size
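Parental KB-3-1 viability, qHTS format: 72 h compound exposure, 37 °C; CellTiter-Glo; media-only wells and DMSO plates as controls; concentration-effect fits on corrected data.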
HT1080 IDH1KD tx: kills HT-1080 cells with IDH1 knockdown. Potency, µM (series often up to 46.1 µM), for the others: top-dose activity, negative = toxicity, hits mostly cytotoxic. HT-1080 IDH1 knockdown viability, ATP luminescence, 48 h. 360,000 compounds, 2% hits;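 also: 0% = DMSO wells and -100% = cell-free medium wells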
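Luminescent ATP read-out (CellTiter-Glo, 10 min at room temperature) after 48 h compound exposure at 37 °C gave viability of IDH1-knockdown HT-1080 cells. Activity was normalised to DMSO and cell-free wells, then fitted as concentration-response curves.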
KB-V1 cytotox: kills drug-selected multidrug resistant KB-V1 cells; KB-V1 MDR cells viability, CellTiter-Glo, 72 h; Potency, µM (top dose mostly 46.1 µM), usual class: cytotoxic; 400,000 compounds, 3.4% hits; AID 1347076; also: % is scaled to controls: 0 for no effect and ±100 for the full control effect; nearly all actives have a fitted effect of over 60% in size
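In this primary screen, KB-V1 cells overexpressing P-gp are incubated with library compounds (lowest to highest concentration) for 72 h at 37 degrees C before a luminescent ATP viability read.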
HT1080-NT tox: kills 2HG-producing HT-1080-NT fibrosarcoma cells; HT-1080-NT fibrosarcoma viability, CellTiter-Glo ATP luminescence, 48 h; Potency, µM (series often up to 46.1 µM), for inactives: at the top dose activity, negative = less viability, hits mostly cytotoxic; 360,000 compounds, 1.6% hits; AID 686970;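 also: NT is the 2HG producing partner of a matched IDH1 knockdown line; 0% = DMSO-treated cells and -100% = media-only wells without cells; nearly all actives have a fitted effect of over 55% in size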
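Read-out is CellTiter-Glo luminescence after 10 minutes at room temperature, following 48 hours' compound treatment of HT-1080-NT cells (750 cells/well, RPMI, 5% FBS, 37 degrees C).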
ATXN2 expr inh: reduces ATXN2 reporter expression in HEK-293 cells; HEK-293 ATXN2-luciferase reporter, luminescence, 24 h; Potency, µM (doses to about 57 µM), for inactives: at the highest dose activity change, negative = inhibition, usual class: inhibitors; 360,000 compounds, 0.72% hits; also: % is scaled to controls: 0 for no effect and ±100 for the full control effect; nearly all actives have a fitted effect of over 55% in size
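ATXN2-luciferase reporter cells (luciferase flanked by upstream and downstream ATXN2 gene portions) were treated 24 h at 37 °C with compounds at up to 57 uM. SteadyGlo luminescence gave expression; GF-AFC fluorescence gave viability.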
Active calls of the source: *. Calls follow the shape of the dose curve; as a rule, active = well fitted curve in the direction sought with a large enough effect; inconclusive = small, poorly fitted or top-dose-only effect, or another doubt; inactive = no such curve, though single readings can be large; an effect the other way counts as inactive or inconclusive. Potency is read from the fitted curve at half-maximal effect.

Screening COc1cccc(CNC(=O)CCn2cccn2)c1 returned S2 tox inactive, KB-3-1 tox inactive, KB-V1 cytotox inactive and ATXN2 expr inh 11.7%.
`COc1ccc(/C=N/N2C(=N)SCC2=O)cc1` gave S2 tox inactive, KB-3-1 tox 7.31µM*, HT1080 IDH1KD tx 1.1%, KB-V1 cytotox 2.59µM*, HT1080-NT tox 2.4% and ATXN2 expr inh 15.6%.
For COc1cc(C(=O)N/N=C(\Cc2ncc[nH]2)c2ccccc2)cc(OC)c1OC the results were S2 tox inactive, KB-3-1 tox inconclusive, HT1080 IDH1KD tx 4.61µM*, KB-V1 cytotox inconclusive, HT1080-NT tox 9.2µM* and ATXN2 expr inh inconclusive.
For Cc1ccc(Cc2cnc(NC(=O)/C(C#N)=C/c3ccc(-c4ccc([N+](=O)[O-])cc4)o3)s2)cc1 the results were KB-3-1 tox inconclusive, HT1080 IDH1KD tx 0.8%, KB-V1 cytotox inconclusive, HT1080-NT tox -1.2% and ATXN2 expr inh 15.8µM*.
Screening Cc1ccc(NC(=O)c2ccc3c(c2)NC(=O)c2ccccc2S3)cc1 returned S2 tox inconclusive, KB-3-1 tox 6.51µM*, KB-V1 cytotox 9.2µM* and ATXN2 expr inh -38.9%.
`O=C(CSc1nc2cc(Cl)c(Cl)cc2[nH]1)c1ccc2c(c1)OCO2` gave KB-3-1 tox 14.6µM*, HT1080 IDH1KD tx -17.8%, KB-V1 cytotox 8.2µM*, HT1080-NT tox -24.6% and ATXN2 expr inh -28.2%.
For COc1ccccc1CNC(=O)c1cc(S(=O)(=O)N2CCN(c3ccccc3)CC2)ccc1Cl the results were S2 tox inconclusive, KB-3-1 tox inactive, HT1080 IDH1KD tx -12.1%, KB-V1 cytotox 4.61µM*, HT1080-NT tox -12.8% and ATXN2 expr inh -9.9%.
CCC1CN(CCNC(=O)c2cccc(N3CCCC3=O)c2)Cc2cc(OC)ccc2O1 (centres undefined) was read as S2 tox inactive.
Screening CC(=O)c1ccc(OCCCC(=O)Nc2cc(S(=O)(=O)N3CCCCC3)ccc2C)cc1 returned S2 tox inconclusive, KB-3-1 tox inactive, HT1080 IDH1KD tx -12.5%, KB-V1 cytotox inactive, HT1080-NT tox -13.4% and ATXN2 expr inh -15.6%.
For COCCNC(=O)CCn1c(=O)c2cc(OC)c(OC)cc2n(CC(=O)Nc2ccccc2OC)c1=O the results were S2 tox inactive, KB-3-1 tox inactive, KB-V1 cytotox inactive and ATXN2 expr inh 6.0%.
O=C(Cc1ccccc1Cl)Nc1cc(S(=O)(=O)N2CCOCC2)ccc1N1CCOCC1 was read as S2 tox inactive, KB-3-1 tox inactive, HT1080 IDH1KD tx 11.2%, KB-V1 cytotox 16.4µM*, HT1080-NT tox 5.2% and ATXN2 expr inh 1.0%.
Cc1cnc(-n2ncc(C(=O)N(C)C3CCOC3)c2-c2cccs2)nc1-c1ccc(F)cc1 (centres undefined) was read as S2 tox inactive.
`CCOc1ccc(-n2c(C)cc(C(=O)CCl)c2C)cc1` gave KB-3-1 tox 4.61µM*, HT1080 IDH1KD tx 8.2µM*, KB-V1 cytotox inconclusive, HT1080-NT tox 7.31µM* and ATXN2 expr inh 23.8µM*.
`COc1cccc(CN2CCC3(CCC(CNC(=O)c4ccco4)O3)CC2)c1OC` (centres undefined) gave S2 tox inactive.
`CN1C2=CC=CC=CC2=[N+](C)C12C=CC(=[N+]([O-])[O-])C=C2[N+](=O)[O-]` (centres undefined) gave KB-3-1 tox inactive, HT1080 IDH1KD tx -4.6%, KB-V1 cytotox inconclusive, HT1080-NT tox -6.6% and ATXN2 expr inh -17.8%.
`N#CC(C#N)=C1SC(=Nc2ccccc2)C(=Nc2ccccc2)N1c1ccccc1` gave S2 tox 26.7µM*, KB-3-1 tox 20.6µM*, HT1080 IDH1KD tx inconclusive, KB-V1 cytotox inconclusive, HT1080-NT tox inconclusive and ATXN2 expr inh 26.7µM*.
`CCOC(=O)c1c(S(=O)(=O)N2CCC(C(=O)Nc3ccccc3OC)CC2)c(C)n(CC)c1C` gave S2 tox inactive, KB-3-1 tox inactive, KB-V1 cytotox inconclusive and ATXN2 expr inh 2.2%.
Screening COc1cccc(CNC(=O)c2cc3c(C)nc4ccccc4c3o2)c1 returned S2 tox inconclusive, KB-3-1 tox inconclusive, HT1080 IDH1KD tx -16.3%, KB-V1 cytotox inconclusive, HT1080-NT tox 0.1% and ATXN2 expr inh -31.1%.
`COc1ccc(NC(=O)/C(C#N)=C/c2ccc(C)o2)cc1` gave S2 tox inactive, KB-3-1 tox inactive, KB-V1 cytotox inactive and ATXN2 expr inh 62.0%.
Screening Cc1cc(C(=O)CSc2nc3ccccc3[nH]2)c(C)n1CC1CCCO1 (centres undefined) returned S2 tox 17.8µM*, KB-3-1 tox 3.66µM*, HT1080 IDH1KD tx inconclusive, KB-V1 cytotox 2.31µM*, HT1080-NT tox 0.9% and ATXN2 expr inh inconclusive.
Screening Cc1ccc(-n2ncc3c(N4CCN(c5ccccc5)CC4)ncnc32)c(C)c1 returned S2 tox inactive, KB-3-1 tox inconclusive, HT1080 IDH1KD tx -5.0%, KB-V1 cytotox 2.31µM*, HT1080-NT tox -1.9% and ATXN2 expr inh 0.0%.
Screening Cc1ccc([N+](=O)[O-])cc1NC(=O)CCCOc1ccccc1 returned S2 tox inactive, KB-3-1 tox inactive, HT1080 IDH1KD tx 17.9%, KB-V1 cytotox 10.3µM*, HT1080-NT tox 27.3% and ATXN2 expr inh -2.5%.
`CC1=CC(C)(C)Nc2ccc(OC(=O)c3ccco3)cc21` gave S2 tox inconclusive, KB-3-1 tox inactive, HT1080 IDH1KD tx inconclusive, KB-V1 cytotox inactive, HT1080-NT tox 2.82µM* and ATXN2 expr inh 31.6µM*.
Screening CCCCc1ccc(NC(=O)CSC2=C(C#N)C(c3ccco3)C3=C(CCCC3=O)N2)cc1 (centres undefined) returned S2 tox inactive, KB-3-1 tox inconclusive, HT1080 IDH1KD tx inconclusive, KB-V1 cytotox inactive, HT1080-NT tox inconclusive and ATXN2 expr inh -5.3%.
`O=C(c1ccccc1)C(I)(I)N1CCOCC1` gave KB-3-1 tox inconclusive and KB-V1 cytotox inactive.
For O=C(NCc1ccccc1Cl)C1CCCN1C(=O)NC1CCCCC1 (centres undefined) the results were S2 tox inactive, KB-3-1 tox inactive, HT1080 IDH1KD tx 8.8%, KB-V1 cytotox inactive, HT1080-NT tox 10.1% and ATXN2 expr inh -9.2%.
For COC(=O)Cn1c(=N)n(CCN2CCCCC2)c2ccccc21 the results were S2 tox inactive, KB-3-1 tox inactive, HT1080 IDH1KD tx 8.8%, KB-V1 cytotox inactive, HT1080-NT tox 10.3% and ATXN2 expr inh -6.6%.
For COc1cccc(/C=N/Nc2ncnc3c2ncn3Cc2ccccc2)c1O the results were S2 tox inactive, KB-3-1 tox inconclusive, HT1080 IDH1KD tx inconclusive, KB-V1 cytotox 0.517µM*, HT1080-NT tox -13.6% and ATXN2 expr inh inconclusive.

Source: PubChem BioAssay (National Center for Advancing Translational Sciences (NCATS))
